{"source": "PubChem BioAssay AID1220", "about": "(Sanford-Burnham Center for Chemical Genomics, 2008)", "note": "Screen size: about 190,000 compounds; about 1,300 (0.68%) were called active. The full list was thinned out, with actives kept by preference. A number with no mark means an inactive call. Rule as the data show it: active = inhibition above about 50%; inactive = the rest."}
{"biological_target": "Mannose-6-phosphate isomerase (Homo sapiens) (UniProt P34949)", "sequence (P34949 whole entry, looked up)": "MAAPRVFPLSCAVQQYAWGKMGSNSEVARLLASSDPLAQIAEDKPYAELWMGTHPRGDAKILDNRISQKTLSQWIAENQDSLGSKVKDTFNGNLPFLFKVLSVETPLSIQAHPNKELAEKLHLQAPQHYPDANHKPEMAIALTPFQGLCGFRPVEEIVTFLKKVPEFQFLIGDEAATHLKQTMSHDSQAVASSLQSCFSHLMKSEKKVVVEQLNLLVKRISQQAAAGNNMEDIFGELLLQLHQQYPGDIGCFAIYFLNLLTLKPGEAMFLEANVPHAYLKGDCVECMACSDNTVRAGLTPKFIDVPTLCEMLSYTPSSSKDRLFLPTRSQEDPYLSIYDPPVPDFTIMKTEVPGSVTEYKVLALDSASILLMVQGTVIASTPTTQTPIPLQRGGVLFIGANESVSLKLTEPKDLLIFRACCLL", "experiment": "MPI inhibition at elevated mannose 6-phosphate – biochemical, fluorescence intensity, high mannose 6-phosphate, primary screen (AID 1220)", "details": "recombinant PMI enzyme, coupled fluorescence intensity; at 20 µM; hits give high values"}
{"smiles": "COc1cccc(CNC(=O)CC(NC(C)=O)c2ccccc2)c1", "note": "(configuration not stated)", "inhibition": "1%"}
{"smiles": "Oc1ccc(COCc2ccccc2)c2cccnc12", "inhibition": "46.2%"}
{"smiles": "CCN(CC)c1ccc(N=Cc2ccc([N+](=O)[O-])o2)cc1", "inhibition": "59.7% (active)"}
{"smiles": "Cc1ccc(C2C(C#N)=C(N)Oc3c2sc2ccccc32)o1", "note": "(configuration not stated)", "inhibition": "57.5% (active)"}
{"smiles": "COc1ccc(C(CC(=O)c2ccccc2)CC(=O)c2ccccc2)cc1OC", "inhibition": "4%"}
{"smiles": "Cc1cc(=O)oc2c(CN(CC(C)C)CC(C)C)c(O)ccc12", "inhibition": "-3.3%"}
{"smiles": "Cc1ccc2cn[nH]c2c1[N+](=O)[O-]", "inhibition": "6.8%"}
{"smiles": "O=C(Nc1ccc(N=Nc2ccccc2)c(NC(=O)C2CCCO2)c1)C1CCCO1", "note": "(configuration not stated)", "inhibition": "9%"}
{"smiles": "CCOC(=O)C1=C(C)OC(N)=C(C#N)C1c1ccc(C)o1", "note": "(configuration not stated)", "inhibition": "-3.7%"}
{"smiles": "COc1cc(C2Nc3ccc4ncccc4c3C3=C2C(=O)CCC3)cc(OC)c1O", "note": "(configuration not stated)", "inhibition": "42.6%"}
{"smiles": "CCOc1cc(NC(=S)Nc2cccc(OC)c2)c(OCC)cc1NC(=O)C1CC1", "inhibition": "56.8% (active)"}
{"smiles": "Cc1ccc(NC(=O)CN(C)S(=O)(=O)c2cccc3cccnc23)cc1", "inhibition": "15.3%"}
{"smiles": "COc1ccc(-n2c(C)cc(/C=C/c3nc(O)c([N+](=O)[O-])c(=O)[nH]3)c2C)cc1", "inhibition": "1.6%"}
{"smiles": "C=CCn1c(SCC)nc2sc3c(c2c1=O)CCc1ccccc1-3", "inhibition": "5.8%"}
{"smiles": "CCCSc1cc(NCCOC(=O)CCC)c([N+](=O)[O-])c2nonc12", "inhibition": "50.7% (active)"}
{"smiles": "CCOc1ccc(N=C(NN)c2ccc3ccccc3n2)cc1", "inhibition": "-57.4%"}
{"smiles": "COC(=O)[C@@H](N)Cc1ccc(O)cc1", "inhibition": "6.4%"}
{"smiles": "CCOC(=O)c1cc2cc(OC)ccc2[nH]1", "inhibition": "-9.7%"}
{"smiles": "CCOc1cc(N2CCOCC2)c(OCC)cc1NC(=O)c1ccco1", "inhibition": "25.1%"}
{"smiles": "CCOC(=O)/C=C/C(=O)OCC(=O)Nc1c(Cl)cccc1Cl", "inhibition": "-9.4%"}
{"smiles": "CC1CCN(C(c2ccccc2)c2nnnn2C(C)(C)C)CC1", "note": "(configuration not stated)", "inhibition": "-19.6%"}
{"smiles": "O=C(O)c1ccc(NS(=O)(=O)c2ccc3c(c2)C(=O)c2ccccc2C3=O)cc1", "inhibition": "2.7%"}
{"smiles": "CCC(NC(C)C)C(O)c1ccc(O)c(O)c1", "note": "(configuration not stated)", "inhibition": "61.2% (active)"}
{"smiles": "S=C(Nc1ccc(Cl)cc1)Nc1ccc2cn[nH]c2c1", "inhibition": "56.6% (active)"}
{"smiles": "COc1cc(/C=C(\\C#N)c2nc3ccccc3[nH]2)cc(Br)c1OCc1ccc(F)cc1", "inhibition": "19.3%"}
{"smiles": "COc1ccc(C(=O)OCC(=O)N2C(C)CCCC2C)cc1[N+](=O)[O-]", "note": "(configuration not stated)", "inhibition": "-0.8%"}
{"smiles": "O=S(=O)(O/N=C1\\CCCc2ccccc21)c1ccccc1", "inhibition": "-10.1%"}
